Measured values from PubChem BioAssay (NCI).
This is part of a sample that, as a whole, favours compounds with a hit. Of some 79,000 tested, about 15% had one in any assay. Activity calls are given as the source filed them. Rule as the data show it: active = growth inhibition above about 70%; inactive = the rest.

Legend:
[1] = NCI Yeast Anticancer Drug Screen. Data for the rad52 strain (AID 147);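 also: 0% = growth of vehicle-treated control cultures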; conditions: S. cerevisiae rad52 mutant growth inhibition, hits give high values
In short: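 DNA repair-defective yeast; compound exposure; growth scored against vehicle controls.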

[2] = NCI Yeast Anticancer Drug Screen. Data for the wt1 strain (AID 149);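 also: 0% = growth of vehicle-treated wt1 cultures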; conditions: S. cerevisiae wt1 strain (SPY 50644) growth inhibition, hits give high values
In short: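 Yeast wt1 strain exposed to compounds; growth inhibition measured relative to vehicle-treated controls.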

[3] = NCI Yeast Anticancer Drug Screen. Data for the rad50 strain (AID 155);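 also: 0% = growth of vehicle-only cultures of the same strain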; conditions: S. cerevisiae rad50 strain growth inhibition, hits give high values
In short: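 Yeast carrying a defined DNA repair defect were exposed to test compounds, and growth was compared with vehicle-treated controls to give percent inhibition.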

[4] = NCI Yeast Anticancer Drug Screen. Data for the mec2-1 strain (AID 157); conditions: S. cerevisiae mec2-1 strain, hits give high values
In short: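 Growth inhibition is read against vehicle-treated controls after compound exposure of the mec2-1 yeast strain, which is defective in DNA damage repair or cell cycle control.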

[5] = NCI Yeast Anticancer Drug Screen. Data for the rad14 strain (AID 159);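 also: 0% = growth of vehicle-treated control cultures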; conditions: S. cerevisiae rad14 strain growth inhibition, hits give high values
In short: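 Yeast cells carrying a defined DNA-repair defect were exposed to compounds, and growth inhibition was calculated relative to vehicle-treated control cultures.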

[6] = NCI Yeast Anticancer Drug Screen. Data for the sgs1 mgt1 strain (AID 161);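 also: 0% = growth of cultures given vehicle only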; conditions: S. cerevisiae sgs1 mgt1 strain, hits give high values
In short: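 Growth of a repair-deficient yeast mutant was monitored after compound treatment and expressed as inhibition relative to vehicle-treated cultures.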

[7] = NCI Yeast Anticancer Drug Screen. Data for the CLN2oe strain (AID 163);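 also: 0% = growth of vehicle-only control cultures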; conditions: S. cerevisiae CLN2oe strain, hits give high values
In short: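 Compound-treated yeast; growth vs vehicle ctrl = % inhibition. Genetically altered strain (cell-cycle control).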

[8] = NCI Yeast Anticancer Drug Screen. Data for the cln2 rad14 strain (AID 165);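 also: 0% = growth equal to vehicle treated cultures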; conditions: S. cerevisiae cln2 rad14 strain, hits give high values
In short: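 Growth inhibition, relative to vehicle-treated controls, is the read-out. The test organism is a yeast strain with defined genetic alterations, cln2 rad14.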

[9] = NCI Yeast Anticancer Drug Screen. Data for the bub3 strain (AID 167); conditions: S. cerevisiae bub3 mutant strain, hits give high values
In short: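 Compounds were applied to a genetically altered yeast strain carrying a cell-cycle control defect. Growth inhibition was scored against vehicle-treated controls.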

[10] = NCI Yeast Anticancer Drug Screen. Data for the wt2 strain (AID 169);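 also: 0% = growth of vehicle-treated yeast cultures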; conditions: S. cerevisiae wt2 strain growth inhibition, hits give high values
In short: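 Compound exposure of yeast; growth compared with vehicle controls; inhibition reported.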

[11] = NCI Yeast Anticancer Drug Screen. Data for the mlh1 strain (AID 171);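 also: 0% = growth of vehicle-treated control cultures of the same strain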; conditions: S. cerevisiae mlh1 strain growth inhibition, hits give high values
In short: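 Compounds are applied to a genetically altered yeast strain, and its growth is compared with that of vehicle-treated cultures to give percent inhibition.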

[12] = NCI Yeast Anticancer Drug Screen. Data for the sgs1 strain (AID 173);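 also: 0% = growth of vehicle-only control cultures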; conditions: S. cerevisiae sgs1 mutant, hits give high values
In short: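 Compounds applied to genetically altered yeast; growth compared with vehicle-treated cultures to give % inhibition.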

[13] = NCI Yeast Anticancer Drug Screen. Data for the mlh1 rad18 strain (AID 175); conditions: S. cerevisiae mlh1 rad18 strain growth inhibition, hits give high values
In short: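 Cells of a genetically altered yeast strain, deficient in DNA damage repair, were treated with compound. Their growth was then compared with that of vehicle-treated cultures to give inhibition.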

[14] = NCI Yeast Anticancer Drug Screen. Data for the rad18 strain (AID 177); conditions: S. cerevisiae rad18 mutant growth inhibition, hits give high values
In short: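 Compounds are applied to a repair-deficient yeast strain, and growth is compared with that of vehicle-treated cultures to give percent inhibition.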

[15] = at 5.0 µM (retest, dose inferred, filed as 0.5)
[16] = at 50.0 µM (retest, dose inferred, filed as 5.0)

Measured: growth inhibition

Nc1cc(F)cc2c1-c1ccc(F)cc1C2
active: [1]; at 100.0 µM 92% | [2]; at 100.0 µM 90% | [3]; at 50.0 µM 87% | [3]; at 100.0 µM 92% | [4]; at 50.0 µM 74.6% | [4]; at 100.0 µM 91% | [5]; at 100.0 µM 94% | [6]; at 50.0 µM 77% | [7]; at 100.0 µM 72% | [8]; at 50.0 µM 78.5% | [9]; at 50.0 µM 78.5% | [9]; at 100.0 µM 91% | [10]; at 100.0 µM 89% | [11]; at 100.0 µM 92% | [12]; at 100.0 µM 93% | [13]; at 50.0 µM 87.7% | [14]; at 100.0 µM 94%
inactive: [1]; at 1.2 µM -1% | [1]; at 3.7 µM -1% | [1]; at 11.0 µM 3% | [1]; at 33.0 µM 30% | [2]; at 1.2 µM -3% | [2]; at 3.7 µM -4% | [2]; at 11.0 µM -4% | [2]; at 33.0 µM 10% | [3]; at 1.2 µM 6% | [3]; at 3.7 µM -41% | [3]; [15] 1% | [3]; at 11.0 µM 33% | [3]; at 33.0 µM 47% | [3]; [16] 60% | [4]; at 1.2 µM -1% | [4]; at 3.7 µM 1% | [4]; [15] 2% | [4]; at 11.0 µM 2% | [4]; at 33.0 µM 23% | [4]; [16] 18% | [5]; at 1.2 µM 4% | [5]; at 3.7 µM 5% | [5]; at 11.0 µM 9% | [5]; at 33.0 µM 27% | [6]; [15] -5% | [6]; [16] 7% | [7]; at 1.2 µM -10% | [7]; at 3.7 µM -9% | [7]; at 11.0 µM -1% | [7]; at 33.0 µM 7% | [8]; [15] 0% | [8]; [16] 40% | [9]; at 1.2 µM -1% | [9]; at 3.7 µM -2% | [9]; [15] 3% | [9]; at 11.0 µM -2% | [9]; at 33.0 µM 16% | [9]; [16] 27% | [10]; at 1.2 µM -3% | [10]; at 3.7 µM 5% | [10]; at 11.0 µM -3% | [10]; at 33.0 µM 15% | [11]; at 1.2 µM -4% | [11]; at 3.7 µM -3% | [11]; at 11.0 µM -3% | [11]; at 33.0 µM 14% | [12]; at 1.2 µM -3% | [12]; at 3.7 µM 0% | [12]; at 11.0 µM 6% | [12]; at 33.0 µM 46% | [13]; [15] -1% | [13]; [16] 61% | [14]; at 1.2 µM -1% | [14]; at 3.7 µM 4% | [14]; at 11.0 µM 7% | [14]; at 33.0 µM 49%
